Only some compounds are listed: those with a hit (about 15% of all), similar ones and a draw of the others.
HCMV inh: inhibitors of human cytomegalovirus; HFF cells, HCMV-luciferase reporter, 72 h; stronger effect = lower value; activity change, negative = inhibition, % at 57.5 µM; 410,000 compounds, 4.5% hits; in the data active means activity change below about -60%; inconclusive means no clear call, values can overlap the other calls; inactive means above about -39%; further: on the % scale 0 is the no-effect control and ±100 the full control effect
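Luciferase read-out from HCMV-luciferase-infected HFFs (MOI 1 PFU/cell) 72 h post infection at 37C; compounds added after 16 h cell attachment; activity normalized between buffer-only basal and Salinomycin (10uM) inhibitor controls.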
SARS PLpro yeast: blocks SARS-CoV papain-like protease in a yeast assay | Potency, µM (series often up to 32.9 µM), for inactives: at the top dose activity, positive = growth rescue, most hits filed as activators | AID 485353 | S. cerevisiae expressing SARS-CoV PLpro, growth rescue | 330,000 compounds, 0.19% hits; calls by dose curve; further: potency means the concentration at half of the fitted maximal effect; 0% is about no effect; nearly all actives have a fitted effect of over 55% in size
Pf growth 96h: inhibits malaria parasite growth, 96 h; P. falciparum luciferase reporter growth, 96 h; Potency, µM (doses to about 28.7 µM), inactives show at the highest dose activity change, negative = inhibition, usual class: inhibitors; 320,000 compounds, 6.9% hits; AID 504834; further: potency means the concentration at half of the fitted maximal effect; on the % scale 0 is the no-effect control and ±100 the full control effect
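Parasite growth measured via integrated firefly luciferase reporter in P. falciparum. Infected erythrocytes at 2% hematocrit, 0.05% parasitemia final were treated 96 hours at 37 C under 5% CO2, and luminescence was read.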
Pf growth 48h: inhibits P. falciparum growth in the first generation, 48 h | P. falciparum luciferase growth in erythrocytes, 48 h | Potency, µM (series often up to 28.7 µM), without a hit: top-dose activity change, negative = inhibition, most hits filed as inhibitors | 310,000 compounds, 5.9% hits | AID 504832; further: potency means the concentration at half of the fitted maximal effect; on the % scale 0 is the no-effect control and ±100 the full control effect
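A one-generation exposure of luciferase-tagged malaria parasites in RPMI 1640/Albumax erythrocyte culture, 37 C and 5% CO2. Inhibition is inferred from decreased luminescence after adding detection reagent.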
HCV inh: blocks hepatitis C virus; Huh7.5.1 HCVcc-Cre infection, luciferase reporter, 44 h; Potency, µM (titrated, usually from 41.8 µM), for the others: top-dose activity change, negative = inhibition, actives largely listed as inhibitors; 340,000 compounds, 3.4% hits; further: potency means the concentration at half of the fitted maximal effect; on the % scale 0 is the no-effect control and ±100 the full control effect
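HCVcc-Cre virus at an moi near 0.5 was added right after compound to cells cultured 4 h from seeding (1,000 cells/well). Luciferase activity was determined 44 h later, 15 min after substrate addition at RT.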
Sm TGR inh: blocks Schistosoma mansoni thioredoxin glutathione reductase; purified TGR, DTNB reduction, TNB absorbance 405 nm; 360,000 compounds, 3% hits; Potency, µM (titrated, usually from 114 µM), inactives show top-dose activity change, negative = inhibition, actives largely listed as inhibitors; further: potency means the concentration at half of the fitted maximal effect; on the % scale 0 is the no-effect control and ±100 the full control effect; nearly all actives have a fitted effect of over 60% in size
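Kinetic colorimetric format: TGR-catalysed, NADPH-driven DTNB reduction monitored via TNB absorbance. Enzyme dispensed at 20 nM; compound exposure 15 min at room temperature before reaction start.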
* hit, by the source's call; ? = inconclusive; · = not tested or not shown; [ ] = another dose, or the depositor's remark. Unless noted, the call rests on the fitted dose curve; in most records, active means well fitted curve in the direction sought with a large enough effect; inconclusive means small, poorly fitted or top-dose-only effect, or another doubt; inactive means no such curve, though single readings can be large; an effect the other way counts as inactive or inconclusive.

SMILES	HCMV inh	SARS PLpro yeast	Pf growth 96h	Pf growth 48h	HCV inh	Sm TGR inh
NC(N)=NS(=O)(=O)c1ccc(NC(=S)NC(=O)/C=C/c2ccccc2)cc1	19	3%	5%	21%	8%	89µM*
O=C(NNC(=S)NC(=O)c1cccnc1)c1ccc(Cl)cc1	25	-10%	22%	?	?	-33%
COC(=O)c1ccc([C@H]2C=C(C(=O)O)O[C@@H](OCc3ccc(CO)cc3)C2)cc1	5	-1%	56%	43%	35%[8.37 µM]	10µM*
O=C(c1cc(-c2ccncc2)nc2ccccc12)N1CCN(c2ccc(N3CCOCC3)nn2)CC1	99	9%	?	12µM*	·	-26%
Cc1ccc(C)c(N2CCN(C(=O)CCCn3c(=S)[nH]c4cc5c(cc4c3=O)OCO5)CC2)c1	-32	-4%	?	12µM*	?	-5%
C[C@@H]1CN([C@@H](C)CO)C(=O)CCCn2nncc2CO[C@H]1CN(C)S(C)(=O)=O	-9	·	·	·	·	·
COc1ccc(C(=O)Oc2cccc3cccnc23)cc1[N+](=O)[O-]	-2	-6%	22%	-24%	-10%	0%
CCC1N=C(SC)NC(C)=C1C(=O)c1ccccc1 (centres undefined)	-69*	2%	116%	0%	0%	0%
COCCN(C(C)=O)c1nnc(-c2cnccn2)s1	-25	12%	2.3µM*	28%	3%	0%
COc1ccc(CN2CCCCCC2)cc1	-2	1%	?	?	-8%	18%
CCOC(=O)C1=C(C)NC(SC)=NC1c1ccc(OC)cc1 (centres undefined)	-13	-4%	17%	-23%	8%	?
CS(=O)(=O)c1ccc(Sc2nc3ccccc3s2)c([N+](=O)[O-])c1	·	-18%	?	13µM*	?	?
COCC(C)n1c(C)cc(C(=O)CSc2nc(C)c(C)c(C)n2)c1C (centres undefined)	?	0%	?	?	10µM*	-3%
Cc1cccc(NC(=O)c2cc([N+](=O)[O-])ccc2N2CCCCC2)n1	?	-1%	?	-25%	?	8%
COc1ccc(C(C(=O)NC(C)(C)C)N(CCO)C(=O)CCC(=O)Nc2cc(C)on2)cc1 (centres undefined)	0	1%	0%	-12%	8%	1%
O=C(CSc1nc2ccccc2c(=O)n1-c1ccc(F)cc1)NCc1ccco1	-5	-7%	3%	·	-16%	-31%
COc1ccc(OC)c(C2CC(=O)N(c3cccc(C)c3)C3=C2C(=O)OC3)c1 (centres undefined)	-3	·	·	·	·	-9%
O=C(NCc1ccc2c(c1)OCO2)C1CCN(S(=O)(=O)c2ccc(F)cc2)CC1	-26	3%	?	6%	2%	0%
COc1ccc(Oc2ccc(NC(=O)c3ccccc3C)cc2)cc1	-85*	0%	-21%	-1%	?	·
Nc1ccccc1NC(=O)c1ccccc1	45	-1%	-9%	18%	1%	-28%
Cc1ccc(NC(=O)CN(C)S(=O)(=O)c2ccc3c(c2)n(C)c(=O)c(=O)n3C)cc1C	-5	·	·	·	·	-3%
Cc1ccc(C(=O)c2coc3ccc(O)c(CN4CCN(C)CC4)c23)cc1	19	0%	32%	3.7µM*	?	6%
Cc1ccc(/C=C/C(=O)O)cc1S(=O)(=O)Nc1ccccc1C(=O)O	16	0%	10µM*	-10%	6%	?
Cn1c(SCC(=O)NC(c2ccccc2)c2ccccc2)nnc1-c1cccs1	-8	-5%	·	?	-16%	2%
CCC(C(=O)NCCc1ccc(C)cc1)n1nc(C)c2c(C)n(-c3ccccc3)nc2c1=O (centres undefined)	?	7%	0%	?	-7%	9%
Cc1ccc(Cn2ccc(NC(=O)c3nn(C)cc3[N+](=O)[O-])n2)cc1	-77*	-2%	5%	10%	?	-2%
